Screening data: PubChem, several laboratories
PG9 binder = small molecules binding HIV-1 gp120 antibody PG9. TR-FRET gp120-PG9 antibody binding. inhibition, % at 6.7 µM. 0.43% of 360,000 active; in the data active means inhibition above about 8.5%
V-ATPase pH = alters yeast V-ATPase proton transport. 0.37% of 350,000 active. S. cerevisiae, pHLuorin cytosolic pH fluorescence. response, % at 10 µM; in the data active means response mostly above about 7.3%, no sharp cut-off; inactive means mostly below about 5.4%; further: actives read high
NR1D1 modulator = Rev-erb alpha (human) modulation | Rev-erbα–FITC-DNA binding, fluorescence polarization, 90 min | 0.79% of 370,000 active | activity, % at 10 µM | P20393;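 active means activity above about 14%, limit read from the data; passing the limit was not always enough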;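 further: 0% = DMSO wells with 35 nM protein and 100% = DMSO wells with 750 nM protein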
GC-B act = GC-B (human) receptor activation; P20594; HEK293-GC-B cells, CNP EC30, cGMP TR-FRET; 0% at EC30 CNP, 100% saturating CNP; activation, % at 10 µM; 0.11% of 370,000 active;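 active means activation at 10 µM reaching about 35% in either raw or pattern-adjusted values, limit read from the data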
NPR1 activator = GC-A (human) enzyme activation; HEK293 GC-A cells, cGMP TR-FRET, EC30 ANP; 0% at EC30 ANP, 100% saturating ANP; activation, % at 10 µM; P16066; AID 1671463; 0.14% of 370,000 active; in the data active means activation above about 40%
Rev-erbA confirm = confirmation of modulators of human Rev-erb alpha DNA binding | Rev-erb alpha FITC-DNA binding, fluorescence polarization, 90 min | shares compounds with NR1D1 modulator | activation, % at 25 µM | 61% of 3,000 active;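 active means activation at or above a set limit, or at least 3 SD above the negative control mean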;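 further: 0% = 35 nM protein with DMSO and 100% = 750 nM protein high control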
RORg counter = counter-screen for Rev-erb alpha modulators: RORgamma DNA binding. AID 1259320. IC50, µM. 8% of 910 active. shares compounds with NR1D1 modulator. purified RORgamma protein-FITC-DNA binding, fluorescence polarization;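 active means Compounds whose fitted half-maximal concentration for disrupting protein-DNA binding is below 10 micromolar; the record names Rev-erb in its text, so the target is in doubt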
Starred values were filed as active, the others as inactive; nt = no result given. An excerpt weighted towards active compounds, which were near 1.6% of everything screened.

SMILES	PG9 binder	V-ATPase pH	NR1D1 modulator	GC-B act	NPR1 activator	Rev-erbA confirm	others
CCC[C@@H](/C=C/C(=O)OC(C)(C)C)Sc1ccccc1OC	nt	nt	11	-11	-4	nt
CO[C@H]1O[C@H](CNC(=O)N(CCCl)N=O)[C@@H](O)[C@H](O)[C@H]1O	nt	nt	-6	nt	nt	nt
Clc1ccc(-c2ccnc(-n3cccc3)n2)s1	2	-3	18*	-4	-2	-1
COc1ccccc1Oc1ccc2c(c1)C(=O)N(c1ccccc1)C2=O	1	-1	67*	-4	5	48*	RORg counter=>40
Cc1cc2cc3c(cc2nc1SCC(=O)Nc1ccccc1)CCC3	-1	-1	33*	6	3	15
S=c1[nH]ncc2ccccc12	0	1	4	2	0	nt
CCCn1c(NC(=O)c2ccccc2Br)nc2ccccc21	1	1	1	3	-2	nt
COC(=O)c1ccc(Cn2ccc3ccc(-c4ccc5ccn(C(=O)c6ccccc6C)c5c4)cc32)cc1	nt	nt	30*	1	-2	42*	RORg counter=>40
CCOc1cccc2cc(C(N)=O)c(=NCc3ccccc3)oc12	-3	3	48*	8	5	17*
Cc1nnc(NC(=O)c2ccc3c(c2)OCO3)s1	-4	0	-2	3	-5	nt
Cc1ccccc1OCC(=O)Nc1ccccc1N1CCOCC1	2	1	4	-9	9	nt
Cc1nn(-c2ccc(Cl)c(Cl)c2)c(=O)c2ccccc12	-1	3	48*	-7	8	41*	RORg counter=>40
C=CC[C@@H]1NN2C(=O)[C@@H](CCCC)[C@@H]3c4cc5ccccc5cc4C=NN3[C@@H]2c2cc3ccccc3cc21	nt	nt	6	2	1	nt
CCN(Cc1nc2cc(Cl)ccc2c(=O)[nH]1)C(=O)c1cc2c(s1)CCCCC2	0	1	54*	2	2	34*	RORg counter=>40
Cc1ccc(-c2cc(-c3nnc4sc(COc5ccccc5)nn34)[nH]n2)cc1	nt	nt	8	-9	14	nt
CCOC(=O)c1[nH]c2c(c1-c1ccccc1)C(=O)CC(c1ccc(OC)c(OC)c1)C2 (stereo unspecified)	0	-1	3	-8	5	nt
CCCOc1ccc(C2C(C(=O)c3cc4ccccc4o3)=C(O)C(=O)N2c2cc(C)on2)cc1 (stereo unspecified)	6	3	-6	-1	10	nt
CCOC(=O)c1cc(C)nc(SC)c1C#N	-1	2	-1	-10	4	nt
COc1ccc(-c2c(C#Cc3ccsc3)c3cc(-c4ccc5c(c4)OCO5)ccc3n2C)cc1	0	-1	21*	3	0	30*
COc1cc2ccccc2cc1C(=O)Nc1ccc(Br)cn1	0	13	36*	-10	-28	28*
Cc1ccc(N=Cc2c(O)c3ccccc3oc2=O)c(C)c1	1	2	46*	-1	8	25*
Cc1ccc(-c2nnn3c2nc(NC(C)C)c2ccccc23)cc1	1	-4	48*	4	14	24*
CCOC(=O)c1c(C)nc2c(c1-c1ccc(OC)c(OC)c1)C(=O)c1ccccc1-2	2	-3	53*	-2	3	47*
O=S1(=O)c2c(cccc2N2CCC[C@@H]2CO)O[C@@H]2CCN1C2	nt	nt	7	6	2	nt
Cc1ccccc1Cn1cc(S(=O)(=O)c2ccc(C(C)C)cc2)c(=O)c2cc3c(cc21)OCO3	0	-8	40*	25	13	21*
SMILES	PG9 binder	V-ATPase pH	NR1D1 modulator	GC-B act	NPR1 activator	Rev-erbA confirm	others
COCCNC(=O)c1nn2c(C(F)(F)F)cc(-c3ccccc3)nc2c1Br	1	1	-4	8	7	nt
N#Cc1c(SCC(N)=O)nc(-c2ccccc2)c2c1CCCC2	4	-1	6	-1	-11	nt
COc1ccc(-c2c(C#Cc3ccsc3)c3cc(-c4ccc5c(c4)OCCO5)ccc3n2C)cc1	2	-1	54*	-2	4	77*	RORg counter=3.4*
CC(Cl)C(=O)N1CCC(C(=O)NCC2COc3ccccc3O2)CC1 (stereo unspecified)	nt	nt	1	-7	5	nt
Clc1ccc(-c2nn3c(-c4ccccc4)nnc3s2)cc1	3	-3	24*	-1	2	15
Cc1cccc(NC(=O)Cn2nnc(-c3ccccc3F)n2)c1C	nt	nt	-6	3	5	nt
COc1ccc(-c2ccc(-c3noc(C)n3)c(OC)n2)cc1	-5	2	27*	-6	1	7
CCCn1c(NC(=O)c2ccc(F)cc2)nc2ccccc21	3	1	26*	-2	-1	0
CC(C)C[C@@H]1COc2cccc(F)c2S(=O)(=O)N1C	nt	nt	-3	4	3	nt
Cc1nc(N2CCN(c3ccccn3)CC2)c2c(C)c(C(=O)Nc3c(C)cc(Br)cc3C)sc2n1	-2	3	28*	-4	-4	-12
CC(=O)c1cccc(NC(=O)CCC(=O)c2ccc(F)cc2)c1	-2	1	2	-4	-4	nt
COc1cccc(C(=O)N2CCC(Oc3cccnc3)CC2)c1	nt	nt	-6	-4	3	nt
O=C(O)CN1C(=O)/C(=C\c2cn(CC(=O)N3CCOCC3)c3ccccc23)SC1=S	-17	0	39*	-1	-10	39*	RORg counter=>40
COc1ccc(OC)c(S(=O)(=O)N2CCC(C(=O)N3CCN(C4CCCCC4)CC3)CC2)c1	nt	nt	0	-1	2	nt
Cc1[nH]n(C(N)=S)c(=O)c1N=Nc1cc(-c2ccc(Br)cc2)[nH]n1	1	-1	14*	-11	32	12
CC[C@H](CCCCCC#N)CCC(=O)N(c1ccccc1)c1ccccc1	nt	nt	0	-8	-15	nt
S=C(Nc1ccc(Cl)cc1)OC1CCC12CCC(c1ccccc1)CC2 (stereo unspecified)	nt	nt	-1	6	2	nt
Cc1ccccc1C(=O)N=c1ccn(-c2nc3ccccc3nc2NS(=O)(=O)c2ccccc2)cc1	-1	2	-4	4	-4	nt
CCC[C@H]1[C@@H](NC(=O)C2CCCCC2)CC[C@@]23CCCN2C(=O)CCC[C@@H]13	nt	nt	2	-4	1	nt
Cc1cc(-c2nnc3sc(-c4ccc(Cl)cc4Cl)nn23)n[nH]1	6	4	45*	4	-1	40*	RORg counter=>40
